This is one part of a sample in which hits are shown more often than they occur.
Methyltransferases = Primary Screen for Target Class Profiling of Small Molecule Inhibitors of Methyltransferases; calls only at 40 µM; purified enzyme, MTase-Glo SAH luminescence; stronger effect = lower value; AID 1745853, 2022; 3.9% of 25,000 active; call rule not given here
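Each enzyme was reacted with SAM and its substrate, with compounds tested once at 40 uM; SAH formed was read by MTase-Glo luminescence.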
MTase-Glo counter = Counterscreen for Target Class Profiling of Small Molecule Inhibitors of Methyltransferases; MTase-Glo coupled enzymes, SAH conversion luminescence, no MTase; shares compounds with Methyltransferases; Potency, µM (doses to about 57.3 µM), for inactives: at the top dose activity change, negative = inhibition, most hits filed as inhibitors; 6% of 180 active; active means well fitted inhibition curve with a large enough effect; inconclusive means small, poorly fitted or top-dose-only effect; further: potency means the concentration at half of the fitted maximal effect
* hit, by the source's call; i = inactive; u = inconclusive; + = active, no number; [ ] = dose if it differs, or a comment. On the % scale 0 is the no-effect control and ±100 the full control effect.

SMILES | Methyltransferases | others
Cc1cnc(C2CC2)n1C1CCCN(Cc2ccccc2)C1 (configuration not stated) | + | MTase-Glo counter=-5%
CN(C)Cc1nnc(C2CC(NC(=O)c3nc4ccccc4[nH]3)C2)n1C (configuration not stated) | i
C=CCNC(=O)C(NC(=O)c1cccs1)C1CCN(C(=O)c2ccc(F)cc2)CC1 (configuration not stated) | i
CC(=O)N[C@@H](CS)C(=O)O | i
O=C(Cc1c[nH]c2ccccc12)NCCc1c[nH]c2ccc(Cl)cc12 | i
Cc1cccc(N2CCN(C(=O)CCc3nnc4n(Cc5ccccc5)c(=O)c5ccccc5n34)CC2)c1C | i
CC(C)(C)OC(=O)N1CCC(OCc2nc(-c3ccncc3)no2)CC1 | i
Cc1ccc(NC(=O)CSc2nnc3n(CC(C)C)c(=O)c4cc(F)ccc4n23)c(Cl)c1 | i
CCOC(=O)c1cc2n(n1)CC(C)(C(=O)NCc1ccccc1)N(Cc1ccc(C)o1)C2=O (configuration not stated) | i
Cc1nccn1CCC1CCN(c2nccc(-c3ccccn3)n2)CC1 | + | MTase-Glo counter=4%
COC1C(=O)N(C2CCN(C(=O)c3cc(C)nn3C)CC2)C12CCOCC2 (configuration not stated) | i
C[C@@H]1O[C@@H](O[C@H]2[C@H](O[C@H]3CC[C@@]4(C)C(CC[C@]5(C)C4C=C[C@]46OC[C@@]7(CCC(C)(C)C[C@H]74)[C@@H](O[C@@H]4O[C@@H](C)[C@H](O)[C@@H](O)[C@H]4O)C[C@]65C)[C@]3(C)CO)O[C@H](CO)[C@@H](O)[C@@H]2O[C@@H]2O[C@H](CO)[C@@H](O)[C@H](O)[C@H]2O)[C@H](O)[C@H](O)[C@H]1O (some centres not stated) | i
Nc1nc(NCc2ccc(Cl)cc2Cl)cc(C2CC(O)C2)n1 (configuration not stated) | + | MTase-Glo counter=-3%
COC1=CC(=O)O/C1=C(/OC)[C@@H]1O[C@H]1c1ccccc1 | i
O=C(NCc1cccc(Cl)c1)c1cnc2c(c1)N(C(=O)Cc1ccc(O)cc1)CCC2 | + | MTase-Glo counter=18µM*
CCCn1c(=O)c2ccc(C(=O)NC(C)CC)cc2n2c(=O)n(CC(=O)c3cccc(Cl)c3)nc12 (configuration not stated) | i
C1=C(c2nc(-c3ccncc3)cc3c2ccn3Cc2cccnc2)CCOC1 | + | MTase-Glo counter=1%[85.7 µM]
CN(C)S(=O)(=O)N1CCc2c(nc3cc(-c4ccccc4)[nH]n3c2=O)C1 | i
CC(C)Cn1c(=O)c2ccccc2n2c(SCC(=O)Nc3ccc4c(c3)OCO4)nnc12 | i
O=C(c1ccccc1)N1CCCC2(CC(c3ccccc3)=NO2)C1 (configuration not stated) | i
CCCC1c2ccc(C)n2CCN1C(=O)Nc1cc(Cl)ccc1C(=O)OC (configuration not stated) | i
C[S+](=O)([O-])N1CCC(Cn2ccc3c(N4CCOCC4)nc(-c4cccc5[nH]ncc45)cc32)CC1 | + | MTase-Glo counter=4%
Cn1cccc1CN[C@H]1[C@H](O)[C@@H](N2CCCC2)[C@@H]2OC[C@H]1O2 | i
Cc1cnc(C(=O)NCCc2ccc(S(=O)(=O)NC(=O)NC3CCCCC3)cc2)cn1 | i
CCCCN1C(=O)c2cc(C(=O)NC3CCCC3)nn2CC1(C)C(=O)NC1CCCC1 (configuration not stated) | i
SMILES | Methyltransferases | others
COCCN(C)C[C@H]1C[C@H](CO)CN(C(=O)c2cc3ccccc3s2)C1 | i
CC(=O)N1CCCN(c2ncnc3c2CN(C2CCCCC2)C(=O)CN3C)CC1 | i
COc1ccccc1CNC(=O)C1(C)Cn2nc(-c3ccccc3)cc2C(=O)N1Cc1ccc(Cl)cc1 (configuration not stated) | i
O=C(Cc1ccccc1)NCC1CN(Cc2ccncc2Cl)CC12CN(c1ccccc1)C2 (configuration not stated) | i
O=C(CC1CCOCC1)N1CCN(c2ncccn2)CC1 | i
CC1CCC/C=C/C(=O)c2c(O)cc(O)cc2CC(=O)O1 (configuration not stated) | i
CCc1ncc(-c2c(-c3ccccc3)ncn2CCCOc2cccnc2)cn1 | i
Cc1cc(C)c(CNC(=O)c2cc(-c3cnn(C)c3C)cc3c2OCCN3C)c(=O)[nH]1 | + | MTase-Glo counter=-6%[85.7 µM]
Cc1ccccc1CN1C[C@H](O)C[C@H]1c1nc(C2CC2)no1 | i
CC1(C)CC[C@]2(C(=O)O)[C@H](O)C[C@]3(C)C(=CCC4[C@@]5(C)CC[C@H](O[C@@H]6O[C@H](CO[C@@H]7OC[C@H](O)[C@H](O)[C@H]7O[C@@H]7OC[C@H](O)[C@H](O)[C@H]7O)[C@@H](O)[C@H](O)[C@H]6O)C(C)(C)C5CC[C@]43C)[C@@H]2C1 (some centres not stated) | i
O=C(CC1CCCC1)N1CCC(Nc2cccnc2)C1 (configuration not stated) | + | MTase-Glo counter=-6%
Cc1ccc(C)c(C(=O)Cn2nc3n(CC(C)C)c(=O)c4ccc(C(=O)NC5CCCC5)cc4n3c2=O)c1 | i
Cc1noc(C)c1-c1cnc(Nc2ccncc2)c2c1CCO2 | + | MTase-Glo counter=-3%[85.7 µM]
C[C@@H]1CC[C@]2(C)C(C[C@@H](O)[C@H](O)[C@]23CO3)[C@@]1(C)CCc1ccoc1 (some centres not stated) | i
Brc1cccc(-c2nnn3c2nc(NCc2ccccc2)c2ccccc23)c1 | i
COC(=O)C(C)Oc1ccc2c(-c3ccccc3)cc(=O)oc2c1 (configuration not stated) | i
COc1ccc(OC2CCN(C(C)=O)CC2)c(C(=O)N2C[C@@H]3CCC[C@H]2C3)c1 | i
O=C(NCCCN1CCc2ccccc2C1)C1CCc2ncc(-c3ccc(F)cc3)n2C1 (configuration not stated) | + | MTase-Glo counter=-2%
Cc1cc2c(cc3n2CC(C)(C(=O)NC2CCCCCCC2)N(Cc2ccccc2C)C3=O)o1 (configuration not stated) | i
CC1=CC(=O)CC(C)(C)C1/C=C/C(C)O[C@@H]1O[C@H](CO)[C@@H](O)[C@H](O)[C@H]1O[C@@H]1OC[C@](O)(CO)[C@H]1O (some centres not stated) | i
O=C(NC[C@H]1O[C@@H](CC(=O)N2CCN(c3ccccn3)CC2)[C@H](O)[C@@H]1O)c1ccco1 | i
CCc1cc(=O)n(CC(=O)NCCc2ccc(Cl)cc2)c(N2CCOCC2)n1 | i
c1ccc(-c2noc(-c3cncnc3NC3CCCCC3)n2)cc1 | i
CC1(C)CC[C@]2(C(=O)OC3OC(CO)C(O)C(O)C3O)CC[C@]3(C)C(=CCC4[C@@]5(C)C[C@@H](O)[C@H](OC6OC(C(=O)O)C(O)C(O)C6O)C(C)(C)C5CC[C@]43C)[C@@H]2C1 (some centres not stated) | i
Cc1cccc(CCNC(=O)Cn2c(=O)oc3cc(S(=O)(=O)NCc4ccccc4)ccc32)c1 | i
SMILES | Methyltransferases | others
COc1ccncc1C(=O)NC(=O)Nc1ccc(-c2ccccc2)c(C(F)(F)F)c1 | i
COCC1OC(OC(C)(C)C2CCC3(C)C=C(C4CCC5C4(C)CC(O)C4OC(C(C)(C)O)CCC45C)CCC3O2)C(NC(C)=O)C(O)C1O (configuration not stated) | i
Cc1ccc(C#N)c(-c2cc(NCc3cccnc3)nc3[nH]ccc23)n1 | i
CC(=O)Nc1ccc(Cl)c(C(=O)N(C)Cc2sccc2C)c1 | i
COc1ccc(CN2CCCC(COc3ccccc3C(=O)NC3CC3)C2)c(OC)c1 (configuration not stated) | + | MTase-Glo counter=-5%
Cc1ccccc1-c1[nH]nc2ncc(-c3c(C)noc3C)nc12 | + | MTase-Glo counter=-4%[85.7 µM]
COc1ccc2nc([C@H]3CCN(C4CCCCC4)C3)[nH]c2c1 | + | MTase-Glo counter=-5%[85.7 µM]
Cc1cc(C)cc(NC(=O)c2cc3n(n2)CC(C)(C(=O)NC2CCCCCC2)N(C)C3=O)c1 (configuration not stated) | i
O=C(O)CCc1ccc(NCc2cccc(Oc3ccccc3)c2)cc1 | i
COc1cccc(-c2[nH]cnc2-c2ccccc2)c1OCCCN(C)C | i
CC(C)CCNC(=O)C1(C)Cn2nc(C(=O)NCCc3c[nH]c4ccccc34)cc2C(=O)N1C (configuration not stated) | i
CC(C)c1ccc(-c2nnc3n(Cc4ccccc4)c(=O)c4ccccc4n23)cc1 | i
